# Results published in PubChem BioAssay (Tox21).
# A number with no mark means an inactive call. Results filed as inconclusive are left out. Entries that show only a call come without a potency. Activity calls are given as the source filed them. Unless noted, the call rests on the fitted dose curve; in most records, active means well fitted curve in the direction sought with a large enough effect in the repeat runs; inconclusive means weak or mixed curves; inactive means no such curve, though single readings can be large; an effect the other way counts as inactive or inconclusive.
# Experiments:
# [1] = qHTS assay to identify small molecule antagonists of the sonic hedgehog signaling (Shh) pathway (AID 1259369; calls by dose curve; further: nearly all actives have a fitted effect of over 45% in size; further: potency means the concentration at half of the fitted maximal effect)
# Method in brief: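 Conditioned medium drives Shh signalling in 3T3Gli1-Luc cells; compounds in DMSO co-applied, 24hr at 37 C, then luciferase luminescence.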
# [2] = biological target: Estrogen receptor beta (Homo sapiens) (UniProt Q92731); assay: qHTS assay to identify small molecule agonists of the estrogen receptor beta (ER-beta) signaling pathway (AID 1259377; active means well fitted activation curve with a large enough effect in the signal ratio in the repeat runs, not every such curve was filed as active; the % refers to the signal ratio)
# Method in brief: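 Beta-lactamase reporter readout: fluorescence of LiveBLAzer B/G FRET substrate after 2 h at room temperature, following 16 h compound treatment of ER-beta-UAS-bla HEK293T cells at 37C in 2% charcoal-stripped FBS medium.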
# [3] = biological target: Estrogen receptor beta (Homo sapiens) (UniProt Q92731); assay: qHTS assay to identify small molecule antagonists of the estrogen receptor beta (ER-beta) signaling pathway (AID 1259378; active means well fitted inhibition curve with a large enough effect in the signal ratio in the repeat runs, not every such curve was filed as active; the % refers to the signal ratio; further: potency means the concentration at half of the fitted maximal effect)
# Method in brief: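 ER-beta-UAS-bla HEK293T (GripTite) cells in 2% charcoal-stripped FBS medium were preincubated 6 hr at 37C, dosed with compound, then stimulated with 1 nM E2 (final) for 16 hr; beta-lactamase reporter read by B/G FRET fluorescence after 2 hr substrate loading.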
# [4] = qHTS assay to identify small molecule agonists of the androgen receptor (AR) signaling pathway in the presence of an antagonist - cell viability counter screen (AID 1259379); further: nearly all actives have a fitted effect of over 25% in size; further: potency means the concentration at half of the fitted maximal effect
# Method in brief: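 A CellTiter-Fluor read-out measured viability of MDA-kb2 reporter cells (MMTV promoter with AR and GR response elements). Treatment: nilutamide 3.0uM final with compounds at 15 concentrations, 16 hr, 37C, 0% CO2.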
# [5] = qHTS assay to identify small molecule agonists of the estrogen receptor beta (ER-beta) signaling pathway - cell viability counter screen (AID 1259380); further: nearly all actives have a fitted effect of over 30% in size; further: potency means the concentration at half of the fitted maximal effect
# Method in brief: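 Cells used were ER-beta-UAS-bla HEK293T in medium with 2% charcoal-stripped FBS. They were treated for 16 hr at 37C. Viability came from CellTiter-Glo luminescence.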
# [6] = qHTS assay to identify small molecule antagonists of the estrogen receptor beta (ER-beta) signaling pathway - cell viability counter screen (AID 1259382); further: series mostly up to about 92 µM; nearly all actives have a fitted effect of over 55% in size
# Method in brief: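 Agonist-stimulated (1nM E2) ER-beta-UAS-bla HEK293T cells are incubated with library compounds for 16 hr at 37C. Cell viability is then assessed in the reporter-assay wells by adding CellTiter-Glo and reading luminescence after 30 min.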
# [7] = qHTS assay to identify small molecule agonists or antagonists of the thyroid stimulating hormone receptor (TSHR) signaling pathway - wild type cell line counter screen (AID 1259384; calls by dose curve)
# Method in brief: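 Wild-type HEK293 cells were plated 18 h at 37 C/5% CO2, pin-dosed with compound plus Ro20-1724 medium, held 30 min at room temperature, then given cAMP-d2 and anti-cAMP-cryptate; fluorescence was read after 1 h. Fifteen concentrations, triplicate.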
# [8] = qHTS assay to identify small molecule agonists of the estrogen receptor alpha (ER-alpha) signaling pathway in the presence of an antagonist - cell viability counter screen (AID 1259386);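 further: cells exposed to compounds for 22 h at 37 °C before the viability read; nearly all actives have a fitted effect of over 30% in size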; further: potency means the concentration at half of the fitted maximal effect
# Method in brief: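 ICI-182,780 at 10.0nM final accompanies the compound titration (15 concentrations, 22hr, 37C) on VM7Luc4E2 cells. The CellTiter-Fluor fluorescence readout runs in the same wells as the luciferase assay.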
# [9] = biological target: Progesterone receptor (Homo sapiens) (UniProt P06401); assay: qHTS assay to identify small molecule agonists of the progesterone receptor (PR) signaling pathway (AID 1346784; calls by dose curve; further: nearly all actives have a fitted effect of over 30% in size)
# Method in brief: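 HEK 293T PR-UAS-bla reporter cells, 2% charcoal-stripped FBS; 6 hr settle at 37C/5% CO2, compound (DMSO) 16 hr, LiveBLAzer B/G FRET substrate 2 hr RT, fluorescence intensity read.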
# [10] = qHTS assay to identify small molecule antagonists of the progesterone receptor (PR) signaling pathway - cell viability counter screen (AID 1346798); further: series mostly up to about 92 µM; nearly all actives have a fitted effect of over 50% in size
# Method in brief: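 Luminescence readout (CellTiter-Glo, 30 min, RT) of viability in PR-UAS-bla HEK293T cells exposed to compound and R5020 agonist for 16 hr at 37C, 5% CO2; run in the same wells as the beta-lactamase reporter read.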
# [11] = qHTS assay to identify small molecule agonists of the progesterone receptor (PR) signaling pathway - cell viability counter screen (AID 1346799; calls by dose curve; further: nearly all actives have a fitted effect of over 45% in size)
# Method in brief: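 HEK293T PR-UAS-bla, 3,000 cells/well, 2% charcoal-stripped FBS; 6 h settle, compound 16 h at 37C/5% CO2; LiveBLAzer 2 h RT, then CellTiter-Glo 30 min RT, luminescence read.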
# [12] = qHTS assay to identify small molecule antagonists of the TGF-beta/Smad signaling pathway - cell viability counter screen (AID 1346824); further: nearly all actives have a fitted effect of over 50% in size; further: potency means the concentration at half of the fitted maximal effect
# Method in brief: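 SBE-bla HEK 293T cells were plated overnight at 37 C, then given compounds in DMSO plus TGF-beta1 (added as 0.25 ng/mL solution) for 5 hr. After the bla read, CellTiter-Glo was added to the same wells and luminescence read after 30 min at room temperature.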
# [13] = qHTS assay to identify small molecule agonists of the TGF-beta/Smad signaling pathway - cell viability counter screen (AID 1346829); further: top concentration of the series differs between compounds; nearly all actives have a fitted effect of over 45% in size
# Method in brief: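 Here the cytotoxicity of library compounds is measured in SBE-bla HEK 293T cells treated for 5 hr, using CellTiter-Glo added to wells already read for the beta-lactamase reporter.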
# [14] = qHTS assay to identify small molecule agonists of the TGF-beta/Smad signaling pathway (AID 1346859; active means well fitted activation curve with a large enough effect in the signal ratio in the repeat runs, not every such curve was filed as active; the % refers to the signal ratio; further: series mostly up to about 77 µM)
# Method in brief: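 Read-out: fluorescence at 460 and 530 nm (405 nm excitation) after a 2 hr room-temperature incubation with beta-lactamase FRET substrate. SBE-bla HEK 293T cells had been treated with test compounds for 5 hr at 37 C.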
# [15] = biological target: Thyrotropin-releasing hormone receptor (Homo sapiens) (UniProt P34981); assay: qHTS assay to identify small molecule antagonists of the thyrotropin-releasing hormone receptor (TRHR) signaling pathway (AID 1346877; active means well fitted inhibition curve with a large enough effect in the repeat runs, not every such curve was filed as active; further: series mostly up to about 51 µM)
# Method in brief: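 Screening used HEK293 cells engineered with TRHR, with a brief 5 min room-temperature compound exposure preceding addition of TRH to 1 nM. The read-out was kinetic calcium-dye fluorescence, concentration-response from 15 doses in triplicate.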
# [16] = biological target: Thyrotropin-releasing hormone receptor (Homo sapiens) (UniProt P34981); assay: qHTS assay to identify small molecule agonists of the thyrotropin-releasing hormone receptor (TRHR) signaling pathway (AID 1346891; calls by dose curve;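 further: HEK293 cells expressing TRHR with calcium dye readout; series mostly up to about 58 µM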)
# Method in brief: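 HEK293/TRHR cells, 1500 per well, 18 h 37 °C; Ca dye 2 h 37 °C; pin-tool compound addition (agonist mode); kinetic fluorescence 3 min, 1 s reads; 15 concentrations, triplicate.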
# [17] = biological target: Estrogen receptor (Homo sapiens) (UniProt P03372); assay: qHTS assay to identify small molecule agonists of the estrogen receptor alpha (ER-alpha) signaling pathway in the presence of an antagonist (AID 1259383; calls by dose curve; further: top concentration of the series differs between compounds; nearly all actives have a fitted effect of over 15% in size)
# Method in brief: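 Using VM7Luc4E2 cells seeded 24hr before treatment, antagonist ICI-182,780 (10.0nM final) was added, followed by compounds at 15 concentrations. Plates incubated 22hr; ONE-Glo luminescence quantified reporter activity.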
# [18] = biological target: Thyrotropin receptor (Homo sapiens) (UniProt P16473); assay: qHTS assay to identify small molecule antagonists of the thyroid stimulating hormone receptor (TSHR) signaling pathway (AID 1259385; calls by dose curve; further: nearly all actives have a fitted effect of over 20% in size; further: potency means the concentration at half of the fitted maximal effect)
# Method in brief: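 TSHR-HEK293 cells were plated and held 18 h at 37C/5% CO2, then given compound plus Ro20-1724 and stimulated with TSH at 1.5 ng/mL final. After 30 min at room temperature, cAMP was detected with cAMP-d2/anti-cAMP-cryptate (1 h) by fluorescence.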
# [19] = biological target: Progesterone receptor (Homo sapiens) (UniProt P06401); assay: qHTS assay to identify small molecule antagonists of the progesterone receptor (PR) signaling pathway (AID 1346795; active means well fitted inhibition curve with a large enough effect in the signal ratio in the repeat runs, not every such curve was filed as active; the % refers to the signal ratio; further: potency means the concentration at half of the fitted maximal effect)
# Method in brief: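 Beta-lactamase reporter, HEK293T PR-UAS-bla line; 2% charcoal-stripped FBS; 6 hr pre-incubation, 37C/5% CO2. Compound + R5020 1 nM final, 16 hr. LiveBLAzer B/G FRET substrate, 2 hr RT; fluorescence intensity read.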
# [20] = biological target: Androgen receptor (Homo sapiens) (UniProt P10275); assay: qHTS assay to identify small molecule agonists of the androgen receptor (AR) signaling pathway in the presence of an antagonist (AID 1259381; calls by dose curve; further: nearly all actives have a fitted effect of over 15% in size)
# Method in brief: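 Using human MDA-kb2 cells with an MMTV promoter–luciferase construct (AR and GR response elements), agonist activity is scored under 3.0uM nilutamide (final) co-treatment; 16hr incubation, 37C, luminescence readout via ONE-Glo.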
# Chain of Thyrotropin receptor (Homo sapiens) (P16473 whole entry, looked up): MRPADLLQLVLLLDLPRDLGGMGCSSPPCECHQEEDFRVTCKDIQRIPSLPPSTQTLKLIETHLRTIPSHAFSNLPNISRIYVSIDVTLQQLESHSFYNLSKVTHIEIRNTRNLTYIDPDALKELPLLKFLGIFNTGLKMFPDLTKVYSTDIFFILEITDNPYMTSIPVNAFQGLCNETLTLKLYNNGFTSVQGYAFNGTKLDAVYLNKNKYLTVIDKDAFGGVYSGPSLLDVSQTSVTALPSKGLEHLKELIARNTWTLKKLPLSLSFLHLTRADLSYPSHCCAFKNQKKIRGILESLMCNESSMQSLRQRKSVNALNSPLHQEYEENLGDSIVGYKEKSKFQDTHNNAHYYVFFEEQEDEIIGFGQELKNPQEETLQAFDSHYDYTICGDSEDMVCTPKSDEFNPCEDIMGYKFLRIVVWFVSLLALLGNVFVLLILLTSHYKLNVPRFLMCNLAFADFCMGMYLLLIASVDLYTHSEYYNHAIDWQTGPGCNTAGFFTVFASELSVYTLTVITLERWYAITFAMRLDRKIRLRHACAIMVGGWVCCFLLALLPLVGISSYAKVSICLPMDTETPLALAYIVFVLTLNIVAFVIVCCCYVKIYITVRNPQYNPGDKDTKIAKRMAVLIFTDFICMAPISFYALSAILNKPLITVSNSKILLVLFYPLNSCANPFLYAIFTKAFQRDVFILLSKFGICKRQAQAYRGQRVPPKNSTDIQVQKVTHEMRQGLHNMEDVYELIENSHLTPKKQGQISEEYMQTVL
# Chain of Progesterone receptor (Homo sapiens) (P06401 whole entry, looked up): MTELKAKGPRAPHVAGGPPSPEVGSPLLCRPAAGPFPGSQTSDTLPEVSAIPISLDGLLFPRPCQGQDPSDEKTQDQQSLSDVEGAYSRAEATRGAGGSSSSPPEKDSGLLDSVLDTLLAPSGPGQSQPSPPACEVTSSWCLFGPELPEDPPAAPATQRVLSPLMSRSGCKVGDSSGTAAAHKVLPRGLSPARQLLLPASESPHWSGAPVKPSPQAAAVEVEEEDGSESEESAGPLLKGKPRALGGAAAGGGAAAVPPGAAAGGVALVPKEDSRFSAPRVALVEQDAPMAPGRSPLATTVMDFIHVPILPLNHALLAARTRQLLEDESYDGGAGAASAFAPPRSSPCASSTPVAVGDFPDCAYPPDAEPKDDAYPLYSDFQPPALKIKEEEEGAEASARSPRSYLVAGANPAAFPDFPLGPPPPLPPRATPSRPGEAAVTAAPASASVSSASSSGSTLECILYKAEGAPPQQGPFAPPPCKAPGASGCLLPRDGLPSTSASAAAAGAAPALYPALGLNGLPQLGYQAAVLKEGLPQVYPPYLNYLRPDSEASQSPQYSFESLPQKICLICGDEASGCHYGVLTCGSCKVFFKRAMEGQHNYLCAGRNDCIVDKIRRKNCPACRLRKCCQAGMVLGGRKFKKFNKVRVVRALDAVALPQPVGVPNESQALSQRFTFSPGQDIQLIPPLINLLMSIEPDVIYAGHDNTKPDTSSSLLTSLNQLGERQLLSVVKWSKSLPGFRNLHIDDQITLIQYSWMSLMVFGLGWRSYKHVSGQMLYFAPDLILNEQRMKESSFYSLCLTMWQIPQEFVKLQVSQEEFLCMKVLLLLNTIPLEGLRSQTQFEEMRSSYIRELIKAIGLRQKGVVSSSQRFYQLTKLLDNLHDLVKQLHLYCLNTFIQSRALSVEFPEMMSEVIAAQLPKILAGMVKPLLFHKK
# Chain of Estrogen receptor (Homo sapiens) (P03372 whole entry, looked up): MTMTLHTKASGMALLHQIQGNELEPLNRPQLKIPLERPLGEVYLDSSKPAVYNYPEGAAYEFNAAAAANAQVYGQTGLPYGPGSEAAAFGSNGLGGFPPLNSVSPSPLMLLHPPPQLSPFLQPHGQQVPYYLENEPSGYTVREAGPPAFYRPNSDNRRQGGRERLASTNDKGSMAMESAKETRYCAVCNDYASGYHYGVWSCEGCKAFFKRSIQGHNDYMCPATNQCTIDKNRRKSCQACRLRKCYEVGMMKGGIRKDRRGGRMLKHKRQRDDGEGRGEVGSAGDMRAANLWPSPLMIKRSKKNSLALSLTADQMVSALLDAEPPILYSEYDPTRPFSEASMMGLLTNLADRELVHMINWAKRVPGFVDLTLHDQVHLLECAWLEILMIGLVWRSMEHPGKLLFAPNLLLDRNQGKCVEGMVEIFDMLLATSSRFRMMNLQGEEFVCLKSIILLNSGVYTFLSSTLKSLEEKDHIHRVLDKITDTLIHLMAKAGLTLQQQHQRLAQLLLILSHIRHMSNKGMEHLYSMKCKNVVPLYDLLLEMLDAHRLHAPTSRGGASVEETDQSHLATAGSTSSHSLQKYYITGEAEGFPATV
# Chain of Thyrotropin-releasing hormone receptor (Homo sapiens) (P34981 whole entry, looked up): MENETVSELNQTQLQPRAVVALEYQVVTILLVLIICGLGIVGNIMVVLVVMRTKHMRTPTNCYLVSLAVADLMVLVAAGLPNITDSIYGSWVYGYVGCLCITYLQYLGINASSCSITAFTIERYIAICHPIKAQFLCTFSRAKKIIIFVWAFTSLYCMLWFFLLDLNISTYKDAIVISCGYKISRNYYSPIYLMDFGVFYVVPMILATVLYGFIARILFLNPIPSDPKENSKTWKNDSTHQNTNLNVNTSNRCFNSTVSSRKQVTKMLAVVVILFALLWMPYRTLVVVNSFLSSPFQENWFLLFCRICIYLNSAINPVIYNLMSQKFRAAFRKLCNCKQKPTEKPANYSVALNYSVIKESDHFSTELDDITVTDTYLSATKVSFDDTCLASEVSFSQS
# Chain of Estrogen receptor beta (Homo sapiens) (Q92731 whole entry, looked up): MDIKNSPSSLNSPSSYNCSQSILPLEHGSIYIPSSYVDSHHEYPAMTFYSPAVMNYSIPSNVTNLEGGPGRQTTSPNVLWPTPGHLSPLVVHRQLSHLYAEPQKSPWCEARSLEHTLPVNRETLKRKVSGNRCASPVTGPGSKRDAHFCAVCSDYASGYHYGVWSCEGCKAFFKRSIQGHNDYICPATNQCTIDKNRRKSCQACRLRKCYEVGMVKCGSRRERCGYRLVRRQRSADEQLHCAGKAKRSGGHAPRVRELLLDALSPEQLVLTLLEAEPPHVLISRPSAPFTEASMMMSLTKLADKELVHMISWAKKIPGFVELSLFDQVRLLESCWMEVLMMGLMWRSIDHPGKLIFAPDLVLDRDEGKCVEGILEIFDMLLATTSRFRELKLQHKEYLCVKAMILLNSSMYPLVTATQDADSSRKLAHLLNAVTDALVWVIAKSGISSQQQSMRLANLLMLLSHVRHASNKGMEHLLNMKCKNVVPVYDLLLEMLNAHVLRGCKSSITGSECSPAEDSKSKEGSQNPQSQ
# Chain of Androgen receptor (Homo sapiens) (P10275 whole entry, looked up): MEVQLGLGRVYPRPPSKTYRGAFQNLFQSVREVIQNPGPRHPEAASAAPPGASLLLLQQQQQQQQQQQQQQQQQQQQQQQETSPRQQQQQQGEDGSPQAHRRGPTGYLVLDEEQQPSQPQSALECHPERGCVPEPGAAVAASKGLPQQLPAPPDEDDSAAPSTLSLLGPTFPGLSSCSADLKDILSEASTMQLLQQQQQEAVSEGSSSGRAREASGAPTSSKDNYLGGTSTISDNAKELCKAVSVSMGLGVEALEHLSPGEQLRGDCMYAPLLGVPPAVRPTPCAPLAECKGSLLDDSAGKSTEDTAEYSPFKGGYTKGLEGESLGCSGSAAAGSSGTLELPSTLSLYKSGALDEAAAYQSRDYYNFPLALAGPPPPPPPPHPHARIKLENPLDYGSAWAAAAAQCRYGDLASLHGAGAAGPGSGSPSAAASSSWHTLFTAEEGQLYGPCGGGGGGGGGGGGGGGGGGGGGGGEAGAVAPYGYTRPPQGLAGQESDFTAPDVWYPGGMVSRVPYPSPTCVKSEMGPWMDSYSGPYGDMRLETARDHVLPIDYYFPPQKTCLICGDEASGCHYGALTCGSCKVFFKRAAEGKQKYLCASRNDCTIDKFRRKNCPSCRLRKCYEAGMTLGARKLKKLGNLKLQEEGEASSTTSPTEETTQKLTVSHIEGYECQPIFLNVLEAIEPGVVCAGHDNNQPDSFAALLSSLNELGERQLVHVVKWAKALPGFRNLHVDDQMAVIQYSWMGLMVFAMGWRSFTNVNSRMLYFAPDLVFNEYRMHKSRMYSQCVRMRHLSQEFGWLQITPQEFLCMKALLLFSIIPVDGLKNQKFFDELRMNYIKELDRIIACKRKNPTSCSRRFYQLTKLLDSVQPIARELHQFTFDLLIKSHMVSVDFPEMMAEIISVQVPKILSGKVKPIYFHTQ
Compound,Potency [1],Potency [2],Potency [3],Potency [4],Potency [5],Potency [6],Potency [7],Potency [8],Potency [9],Potency [10],Potency [11],Potency [12],outcome [13],Potency [14],outcome [15],Potency [16],Potency [17],Potency [18],Potency [19],Potency [20]
COc1cc(Cl)c(OC)cc1N,inactive,inactive,inactive,inactive,inactive,inactive,inactive,inactive,inactive,inactive,inactive,inactive,inactive,inactive,inactive,inactive,–,–,–,–
CN(C)CCN(Cc1ccccc1)c1ccccn1,inactive,inactive,inactive,inactive,–,inactive,inactive,inactive,–,–,–,inactive,inactive,inactive,inactive,inactive,inactive,inactive,–,–
O[C@@H](COc1cccc2ncccc12)CN1CCN(C2c3ccccc3[C@@H]3[C@H](c4ccccc42)C3(F)F)CC1 (stereo partly specified),13.3 µM (active),inactive,16.8 µM (active),inactive,26.6 µM (active),–,inactive,inactive,inactive,inactive,–,–,inactive,inactive,inactive,inactive,inactive,inactive,–,–
COc1cc2nc(N(C)CCCNC(=O)C3CCCO3)nc(N)c2cc1OC (stereo unspecified),13.3 µM (active),inactive,inactive,–,inactive,inactive,inactive,23.7 µM (active),inactive,–,–,inactive,inactive,inactive,inactive,inactive,inactive,inactive,inactive,–
Cc1oc(-c2ccccc2)nc1CCOc1cccc2c1ccn2CCC(=O)O,inactive,inactive,30.6 µM (active),–,10.9 µM (active),inactive,inactive,19.3 µM (active),inactive,–,–,inactive,inactive,–,–,–,inactive,inactive,–,–
COc1cc(C(=O)OCCCN2CCCN(CCCOC(=O)c3cc(OC)c(OC)c(OC)c3)CC2)cc(OC)c1OC,6.68 µM (active),inactive,inactive,–,23.7 µM (active),inactive,inactive,13.3 µM (active),–,inactive,inactive,inactive,inactive,inactive,inactive,inactive,inactive,inactive,–,inactive
C1CCCNCCC1,inactive,inactive,inactive,inactive,inactive,inactive,inactive,–,inactive,inactive,inactive,inactive,inactive,inactive,–,–,–,inactive,inactive,–
CCc1c(C(=O)NN2CCCCC2)nn(-c2ccc(Cl)cc2Cl)c1-c1ccc(Br)cc1,inactive,inactive,4.33 µM (active),inactive,–,–,inactive,inactive,inactive,inactive,–,inactive,inactive,–,inactive,inactive,inactive,inactive,3.44 µM (active),–
CCCCOC(=O)CCCCCCCC(=O)OCCCC,inactive,inactive,inactive,inactive,inactive,inactive,inactive,inactive,inactive,inactive,inactive,inactive,inactive,inactive,–,–,–,inactive,inactive,–
S=C([S-])NCCNC(=S)[S-].[Mn+2],inactive,inactive,inactive,inactive,–,inactive,inactive,inactive,inactive,–,–,inactive,inactive,inactive,–,–,–,inactive,–,–
CC(=O)c1ccc2c(c1)N(CCCN1CCC(CCO)CC1)c1ccccc1S2,11.9 µM (active),inactive,15 µM (active),–,26.6 µM (active),–,–,–,inactive,–,–,inactive,inactive,inactive,–,–,inactive,–,–,–
CCCCCCCCCc1ccc(OCCOCCO)cc1,8.1 µM (active),inactive,–,5.74 µM (active),20.4 µM (active),–,inactive,–,–,–,–,18.3 µM (active),–,inactive,inactive,inactive,–,25.6 µM (active),12.8 µM (active),inactive
CC(C)(O)c1ccc(CNC(=O)c2cccnc2Oc2ccc(F)cc2)cc1,0.273 µM (active),inactive,inactive,inactive,inactive,inactive,inactive,inactive,inactive,–,–,–,inactive,inactive,–,–,–,inactive,inactive,–
O=C(O)c1ccccc1Cl,inactive,inactive,inactive,inactive,inactive,inactive,inactive,inactive,inactive,inactive,inactive,inactive,inactive,inactive,inactive,inactive,–,inactive,–,–
O=C(NCC1CN(c2ccc(N3CCOCC3=O)cc2)C(=O)O1)c1ccc(Cl)s1 (stereo unspecified),inactive,inactive,inactive,inactive,–,–,inactive,inactive,inactive,inactive,–,inactive,inactive,inactive,inactive,inactive,inactive,inactive,inactive,–
CCCCC(CC)COC(=O)COc1ccc(Cl)cc1Cl (stereo unspecified),inactive,inactive,inactive,inactive,–,inactive,inactive,inactive,inactive,inactive,inactive,inactive,inactive,inactive,inactive,inactive,inactive,–,–,–
